# About 7,900 targets were measured; listed, in parts, are those with a hit and a random draw of the rest. About 0.6% of all pairs of compound and target were hits. Values without a mark were called inactive.
# Columns and labels:
# Test in all cases: log2 fold change, soluble protein after heating vs DMSO (PISA); higher = thermal stabilisation; K562 cells, 10 uM, 30 min; active = over 0.2 and 3.5 SD of the protein, either way, in both replicates (recomputed)
# [1] = compound: CC1=C(C=C(C=C1)NC(=O)C2=CC(=CC=C2)C(C)(C)C#N)NC3=CC4=C(C=C3)N=CN(C4=O)C
# Procedure, shortened: (§1)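 K562 cells at 2×10^6 cells/mL were given 10 μM compound for 30 min. Aliquots then went through 3 min of heating across 48°C-58°C, were pooled, and were extracted in PBS with 0.5% NP-40 at 4°C, and the supernatant after 21,000xg for 90 min was quantified by TMTpro 16plex LC-MS/MS with channel sums equalised. Thermal stability relative to control samples, from duplicates, is given as log2 fold change.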
# [2] = compound: CC1=C(C=C(C=C1)NC(=O)C2=CC(=CC=C2)N(C)C)NC(=O)C3=CC=C(C=C3)O
# Procedure, shortened: as §1
# [3] = compound: CC1=CC=C(C=C1)SC2=C3C=C(SC3=CN=C2)C(=O)N
# Procedure, shortened: as §1
# [4] = compound: CC1=NC(=CC=C1)C2=C(N=C(N2)C(C)(C)C)C3=CC4=NC=CN=C4C=C3
# Procedure, shortened: as §1
# [5] = compound: CCCCN(Cc1ccc(C(=O)NO)cc1)C(=O)Nc1ccccc1 [Nexturastat A]
# Procedure, shortened: as §1
# [6] = compound: CCCS(=O)(=O)Nc1ccc(F)c(C(=O)c2c[nH]c3ncc(-c4ccc(Cl)cc4)cc23)c1F [vemurafenib]
# Procedure, shortened: as §1
# [7] = compound: CCCS(=O)(=O)Nc1ccc(F)c(C(=O)c2c[nH]c3ncc(Cl)cc23)c1F
# Procedure, shortened: as §1
# [8] = compound: CCCc1cc(C)[nH]c(=O)c1CNC(=O)c1cc(-c2ccnc(N3CCN(C)CC3)c2)cc2c1cnn2C(C)C
# Procedure, shortened: as §1
# [9] = compound: CCN(CC)Cc1ccc2cc(COC(=O)Nc3ccc(C(=O)NO)cc3)ccc2c1 [givinostat]
# Procedure, shortened: as §1
# [10] = compound: CCN(CCCOc1ccc2c(Nc3cc(CC(=O)Nc4cccc(F)c4)[nH]n3)ncnc2c1)CCOP(=O)(O)O [barasertib]
# Procedure, shortened: as §1
# [11] = compound: CC[C@@H]1C(=O)N(C)c2cnc(Nc3ccc(C(=O)NC4CCN(C)CC4)cc3OC)nc2N1C1CCCC1
# Procedure, shortened: as §1
# [12] = compound: CC[C@@H]1C(=O)N(C)c2cnc(Nc3ccc(C(=O)N[C@H]4CC[C@H](N5CCN(CC6CC6)CC5)CC4)cc3OC)nc2N1C(C)C [volasertib]
# Procedure, shortened: as §1
# [13] = compound: CC[C@H](C)N1C=C(C2=C(C=C(C=C21)C3=CN=C(C=C3)N4CCNCC4)C(=O)NCC5=C(C=C(NC5=O)C)C)C
# Procedure, shortened: as §1
# [14] = compound: CC[C@H](C)[C@@H](C(=O)N[C@@H]([C@@H](C)O)C(=O)N[C@@H](CC(C)C)C(=O)[C@]1(CO1)C)NC(=O)[C@H]([C@@H](C)CC)N(C)C(=O)C [epoxomicin]
# Procedure, shortened: as §1
# [15] = compound: CCn1c(C(=O)N(C2CC2)C2CC2)cc2c3c(ncn3C)c(Nc3cc(C)n(C)n3)nc21
# Procedure, shortened: as §1
# [16] = compound: CCn1cc(-c2ccnc3[nH]c(-c4cccc(CN(C)C)c4)cc23)c(-c2ccc(NC(=O)N(C)C)cc2)n1
# Procedure, shortened: as §1
# [17] = compound: CN(C)CC(=O)Nc1ccc2[nH]c(=O)c3ccccc3c2c1
# Procedure, shortened: as §1
# [18] = compound: CN(CCOC1=CC=C(C=C1)C[C@H]2C(=O)NC(=O)S2)C3=CC=CC=N3 (racemic) [rosiglitazone]
# Procedure, shortened: as §1
# [19] = compound: CN1C2=C(C3=C1C(=O)N(N=C3)CC4=CC(=CC=C4)N)SC(=C2)S(=O)C
# Procedure, shortened: as §1
# [20] = compound: CN1CCC(CNc2ccc3ncc(-c4cccc(OC(F)(F)F)c4)n3n2)CC1
# Procedure, shortened: as §1
# Sequence of UniProt Q13530 (Q13530 whole entry, looked up): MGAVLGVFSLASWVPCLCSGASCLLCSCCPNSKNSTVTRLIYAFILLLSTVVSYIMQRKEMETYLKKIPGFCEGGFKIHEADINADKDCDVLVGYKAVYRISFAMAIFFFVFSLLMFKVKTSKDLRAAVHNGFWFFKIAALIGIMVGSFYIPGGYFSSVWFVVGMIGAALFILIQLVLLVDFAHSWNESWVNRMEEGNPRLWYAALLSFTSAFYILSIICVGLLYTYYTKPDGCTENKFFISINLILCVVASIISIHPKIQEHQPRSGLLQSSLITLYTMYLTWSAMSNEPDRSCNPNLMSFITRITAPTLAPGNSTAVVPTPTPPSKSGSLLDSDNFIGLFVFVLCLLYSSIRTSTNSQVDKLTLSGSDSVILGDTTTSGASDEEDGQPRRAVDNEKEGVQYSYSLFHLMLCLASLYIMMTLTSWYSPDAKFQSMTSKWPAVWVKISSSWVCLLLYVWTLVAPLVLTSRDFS
# Sequence of UniProt P06400 (P06400 whole entry, looked up): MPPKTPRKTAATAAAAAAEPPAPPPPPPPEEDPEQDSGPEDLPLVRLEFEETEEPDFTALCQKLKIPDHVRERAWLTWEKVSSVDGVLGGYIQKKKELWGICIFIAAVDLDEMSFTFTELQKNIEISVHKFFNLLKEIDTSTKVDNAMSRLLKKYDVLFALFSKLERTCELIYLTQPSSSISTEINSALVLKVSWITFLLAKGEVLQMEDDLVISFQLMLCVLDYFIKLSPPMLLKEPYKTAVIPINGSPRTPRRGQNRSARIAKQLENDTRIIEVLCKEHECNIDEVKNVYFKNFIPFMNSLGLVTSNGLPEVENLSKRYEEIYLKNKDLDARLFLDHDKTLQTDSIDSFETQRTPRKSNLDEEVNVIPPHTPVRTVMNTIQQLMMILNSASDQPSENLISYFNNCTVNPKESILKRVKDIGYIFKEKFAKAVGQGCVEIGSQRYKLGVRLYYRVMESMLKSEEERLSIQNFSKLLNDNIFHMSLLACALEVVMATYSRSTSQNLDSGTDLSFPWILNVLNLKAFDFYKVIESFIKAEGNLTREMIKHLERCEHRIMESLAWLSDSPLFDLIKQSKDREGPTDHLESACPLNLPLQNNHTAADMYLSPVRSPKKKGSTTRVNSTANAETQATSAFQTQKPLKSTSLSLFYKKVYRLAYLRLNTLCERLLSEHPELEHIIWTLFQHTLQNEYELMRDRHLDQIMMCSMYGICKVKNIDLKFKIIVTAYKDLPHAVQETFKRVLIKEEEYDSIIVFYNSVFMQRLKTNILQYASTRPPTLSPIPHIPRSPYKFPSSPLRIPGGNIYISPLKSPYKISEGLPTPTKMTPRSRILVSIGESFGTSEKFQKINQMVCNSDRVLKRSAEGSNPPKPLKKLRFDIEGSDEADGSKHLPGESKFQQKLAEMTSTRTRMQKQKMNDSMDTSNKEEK
# Sequence of UniProt Q9UKM9 (Q9UKM9 whole entry, looked up): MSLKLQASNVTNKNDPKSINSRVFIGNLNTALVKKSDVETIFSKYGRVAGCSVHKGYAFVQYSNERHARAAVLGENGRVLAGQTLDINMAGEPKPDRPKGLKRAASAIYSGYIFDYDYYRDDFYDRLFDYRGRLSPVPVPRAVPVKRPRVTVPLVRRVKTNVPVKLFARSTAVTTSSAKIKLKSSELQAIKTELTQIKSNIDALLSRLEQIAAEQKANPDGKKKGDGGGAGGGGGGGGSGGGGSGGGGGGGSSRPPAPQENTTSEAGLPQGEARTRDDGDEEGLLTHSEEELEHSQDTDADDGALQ
# Sequence of UniProt Q86VR2 (Q86VR2 whole entry, looked up): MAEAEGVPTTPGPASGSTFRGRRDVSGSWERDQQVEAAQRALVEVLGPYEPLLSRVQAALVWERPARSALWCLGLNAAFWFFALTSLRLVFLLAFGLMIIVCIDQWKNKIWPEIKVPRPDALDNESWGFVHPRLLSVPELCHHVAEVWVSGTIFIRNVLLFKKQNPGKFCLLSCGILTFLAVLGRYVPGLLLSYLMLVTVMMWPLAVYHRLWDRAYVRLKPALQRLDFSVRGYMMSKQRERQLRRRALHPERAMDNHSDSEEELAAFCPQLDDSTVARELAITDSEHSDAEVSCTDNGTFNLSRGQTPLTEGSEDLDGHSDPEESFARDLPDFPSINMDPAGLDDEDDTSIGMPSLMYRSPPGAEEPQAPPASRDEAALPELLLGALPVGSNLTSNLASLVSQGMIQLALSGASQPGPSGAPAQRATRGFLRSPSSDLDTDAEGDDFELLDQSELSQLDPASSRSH
# Sequence of UniProt O75116 (O75116 whole entry, looked up): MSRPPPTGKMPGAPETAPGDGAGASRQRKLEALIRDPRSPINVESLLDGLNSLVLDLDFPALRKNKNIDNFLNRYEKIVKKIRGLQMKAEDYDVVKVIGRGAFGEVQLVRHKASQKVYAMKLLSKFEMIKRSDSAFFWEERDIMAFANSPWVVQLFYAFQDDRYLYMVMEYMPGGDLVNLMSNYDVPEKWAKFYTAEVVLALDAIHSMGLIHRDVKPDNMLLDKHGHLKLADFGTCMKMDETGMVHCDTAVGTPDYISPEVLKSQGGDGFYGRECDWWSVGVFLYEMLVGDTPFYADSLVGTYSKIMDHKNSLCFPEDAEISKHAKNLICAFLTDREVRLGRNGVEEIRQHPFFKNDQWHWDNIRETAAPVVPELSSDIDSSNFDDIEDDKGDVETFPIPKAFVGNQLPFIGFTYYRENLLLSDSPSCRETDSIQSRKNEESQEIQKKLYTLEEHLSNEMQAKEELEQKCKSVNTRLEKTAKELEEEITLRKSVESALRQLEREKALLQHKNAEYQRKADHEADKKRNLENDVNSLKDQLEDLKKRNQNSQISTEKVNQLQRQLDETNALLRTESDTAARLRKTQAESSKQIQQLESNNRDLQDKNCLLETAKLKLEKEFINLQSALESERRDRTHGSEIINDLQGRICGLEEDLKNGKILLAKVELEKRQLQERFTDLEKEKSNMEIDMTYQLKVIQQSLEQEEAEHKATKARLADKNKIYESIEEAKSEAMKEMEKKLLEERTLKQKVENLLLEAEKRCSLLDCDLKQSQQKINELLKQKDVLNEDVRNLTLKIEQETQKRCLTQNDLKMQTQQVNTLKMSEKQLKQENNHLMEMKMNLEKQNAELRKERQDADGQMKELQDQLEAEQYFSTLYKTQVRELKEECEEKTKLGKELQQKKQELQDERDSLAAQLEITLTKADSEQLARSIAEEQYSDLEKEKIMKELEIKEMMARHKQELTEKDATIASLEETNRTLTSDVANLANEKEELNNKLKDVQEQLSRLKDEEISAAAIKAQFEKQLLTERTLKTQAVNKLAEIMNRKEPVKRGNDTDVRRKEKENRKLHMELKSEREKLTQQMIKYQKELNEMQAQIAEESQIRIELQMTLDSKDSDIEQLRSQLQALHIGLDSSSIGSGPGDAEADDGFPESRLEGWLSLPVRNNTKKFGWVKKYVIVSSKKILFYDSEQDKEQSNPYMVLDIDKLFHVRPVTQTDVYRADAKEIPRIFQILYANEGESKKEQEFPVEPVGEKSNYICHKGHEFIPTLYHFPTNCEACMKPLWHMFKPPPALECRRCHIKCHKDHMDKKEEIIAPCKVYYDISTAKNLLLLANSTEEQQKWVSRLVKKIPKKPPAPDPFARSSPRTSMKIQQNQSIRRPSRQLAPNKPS
# Sequence of UniProt P61586 (P61586 whole entry, looked up): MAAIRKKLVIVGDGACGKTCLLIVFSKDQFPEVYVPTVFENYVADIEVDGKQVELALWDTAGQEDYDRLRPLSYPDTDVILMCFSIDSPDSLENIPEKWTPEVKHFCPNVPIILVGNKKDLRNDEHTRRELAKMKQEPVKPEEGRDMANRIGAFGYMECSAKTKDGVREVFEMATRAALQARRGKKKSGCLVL
# Sequence of UniProt Q15382 (Q15382 whole entry, looked up): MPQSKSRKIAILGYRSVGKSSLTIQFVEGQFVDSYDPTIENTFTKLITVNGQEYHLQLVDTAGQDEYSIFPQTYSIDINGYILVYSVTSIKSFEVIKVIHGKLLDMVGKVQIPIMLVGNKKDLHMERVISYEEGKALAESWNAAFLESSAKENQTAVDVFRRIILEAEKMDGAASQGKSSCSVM
# Sequence of UniProt Q14493 (Q14493 whole entry, looked up): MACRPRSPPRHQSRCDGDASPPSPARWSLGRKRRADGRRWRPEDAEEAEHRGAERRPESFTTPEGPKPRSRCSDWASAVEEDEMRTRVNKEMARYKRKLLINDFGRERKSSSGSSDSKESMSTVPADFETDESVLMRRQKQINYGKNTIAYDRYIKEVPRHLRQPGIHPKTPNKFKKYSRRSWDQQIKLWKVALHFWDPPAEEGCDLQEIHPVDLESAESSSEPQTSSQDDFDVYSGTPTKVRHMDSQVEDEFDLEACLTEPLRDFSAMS
# Sequence of UniProt O00767 (O00767 whole entry, looked up): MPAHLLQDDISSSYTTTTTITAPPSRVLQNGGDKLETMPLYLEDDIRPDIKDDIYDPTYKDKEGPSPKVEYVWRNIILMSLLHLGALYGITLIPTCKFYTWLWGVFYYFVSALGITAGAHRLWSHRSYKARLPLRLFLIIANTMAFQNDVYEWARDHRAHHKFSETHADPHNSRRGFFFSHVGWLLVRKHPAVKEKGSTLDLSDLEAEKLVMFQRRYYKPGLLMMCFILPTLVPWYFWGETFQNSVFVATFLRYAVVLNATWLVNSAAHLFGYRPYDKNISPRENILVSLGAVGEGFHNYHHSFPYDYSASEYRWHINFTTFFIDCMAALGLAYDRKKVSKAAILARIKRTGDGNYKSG
# Sequence of UniProt Q9NX18 (Q9NX18 whole entry, looked up): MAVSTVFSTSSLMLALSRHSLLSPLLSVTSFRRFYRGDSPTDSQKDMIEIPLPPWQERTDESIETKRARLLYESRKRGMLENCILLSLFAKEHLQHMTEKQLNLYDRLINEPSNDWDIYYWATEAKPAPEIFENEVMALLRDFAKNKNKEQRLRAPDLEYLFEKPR
# Sequence of UniProt Q99643 (Q99643 whole entry, looked up): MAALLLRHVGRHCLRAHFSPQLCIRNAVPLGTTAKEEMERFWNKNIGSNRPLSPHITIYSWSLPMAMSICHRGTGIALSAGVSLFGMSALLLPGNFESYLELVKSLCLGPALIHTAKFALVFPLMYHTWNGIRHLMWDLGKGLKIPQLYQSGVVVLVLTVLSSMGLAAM
Target,log2 fold change [1],log2 fold change [2],log2 fold change [3],log2 fold change [4],log2 fold change [5],log2 fold change [6],log2 fold change [7],log2 fold change [8],log2 fold change [9],log2 fold change [10],log2 fold change [11],log2 fold change [12],log2 fold change [13],log2 fold change [14],log2 fold change [15],log2 fold change [16],log2 fold change [17],log2 fold change [18],log2 fold change [19],log2 fold change [20]
RIOK2 (UniProt Q9BVS4),0.035,0.006,-0.046,-0.021,0.178,-0.001,-0.007,0.056,0.035,0,0.133,0.267,0.015,-0.032,0.019,-0.013,-0.038,0.014,0.085,0.202
RHOA (UniProt P61586),0.015,-0.073,0.047,0.061,0.039,-0.042,0.074,0.145,-0.032,0.026,-0.098,0.134,0.065,0.049,0.024,0.071,-0.025,-0.057,-0.037,0.01
RAD51 (UniProt Q06609),-0.012,-0.017,-0.042,-0.052,0.001,0.02,-0.048,0.032,0.179,0.016,0.013,0.113,0.026,0.157,-0.029,-0.011,-0.024,-0.016,-0.075,0.051
RALY (UniProt Q9UKM9),0.091,-0.021,-0.05,0.105,0.358,-0.056,0.187,0.005,0.209,-0.138,0.113,-0.05,0.136,-0.277,0.012,0.173,0.001,-0.134,0.358,0.092
RETREG3 (UniProt Q86VR2),-0.006,0.014,0.148,0.13,0.062,0.043,0.055,-0.044,-0.048,0.023,-0.04,-0.132,0,0.048,0.026,-0.043,0.008,0.016,-0.02,-0.149
SDHAF2 (UniProt Q9NX18),-0.047,0.026,0.079,0.019,0.076,0.028,-0.024,-0.06,0.036,0.005,0.089,0.093,-0.081,-0.057,0.053,0.06,-0.004,0.02,0.037,0.045
RPS5 (UniProt P46782),0.012,0,0.001,-0.038,0.126,-0.034,-0.066,0.038,-0.014,-0.1,0.103,0.337,0.065,-0.079,0.025,0.059,-0.036,-0.073,0.089,0.044
ROCK2 (UniProt O75116),0.009,-0.044,-0.037,0.02,-0.004,0.034,-0.005,-0.06,0.055,0.027,-0.033,-0.139,-0.009,0.063,-0.028,-0.178,0.007,0.177,-0.02,-0.042
RUNX1 isoform 8 (UniProt Q01196),0.236,0.018,0.059,-0.045,-0.231,-0.026,0.046,0.088,0.076,-0.058,-0.331,-0.434 (active),0.086,-0.206,0.035,-0.089,0.06,0.032,-0.027,-0.102
RB1 (UniProt P06400),0.016,-0.011,0.034,0.003,-0.1,-0.01,-0.008,-0.026,-0.02,-0.004,0.018,0.034,0.016,0.041,-0.016,-0.05,0.008,0.009,-0.064,-0.265 (active)
SCD (UniProt O00767),-0.076,0.037,0.038,0.078,-0.121,0.022,-0.053,-0.021,-0.457 (active),0.003,0,0.009,-0.063,0.109,0.103,0.036,0.008,-0.023,0.025,0.095
SDHC (UniProt Q99643),0.01,0.023,-0.041,0.023,-0.217,0.128,0.038,-0.122,-0.108,-0.04,0.042,0.036,-0.1,0.205,0.018,0,0.264,0.064,-0.068,0.023
SLBP (UniProt Q14493),-0.012,-0.08,0.019,0.099,-0.218,0.028,0.057,0.024,0.055,0.06,-0.052,-0.034,0.013,0.127,-0.03,0,-0.003,-0.048,0.113,-0.291 (active)
RHEB (UniProt Q15382),0.008,-0.002,0.008,0.052,-0.277 (active),-0.004,0.021,-0.026,-0.009,0.014,0.038,0.013,-0.014,0.002,0.022,0.02,0.016,0.026,-0.068,-0.003
SERINC3 (UniProt Q13530),-0.136,-0.001,0.009,0.054,0.011,0.083,0.002,-0.414 (active),0.064,0.038,0.165,0.075,-0.144,-0.092,0.029,-0.064,0.043,0.049,-0.014,0.046
RPS6KA2 isoform 2 (UniProt Q15349),-0.087,-0.229,0.159,0.011,0.009,0.037,0.026,0.023,-0.148,0.064,-0.136,-0.179,0.034,0.041,0.133,-0.126,0.025,0.072,-0.038,-0.313

# Source: the supplement of paper PMC10849652
